Where “and” joins values, the source holds several entries; their conditions need not be identical. Equal values may be shown once. Hit rate of the full screen: of about 5,500 compounds, about 2,000 (36%) were called active. Not shown: some 18% with an inconclusive outcome. No stated cut-off is given here; in the data, active means normalized growth mostly below about 0.91 (no sharp cut-off); inconclusive means no clear call, values can overlap the other calls; inactive means mostly above about 0.92. This is one part of the list.
Test: chemical genetic growth profiling, strain panel (AID 1159580);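 further: tested at 20 µM; growth read once vehicle control cultures reached saturation at 30 °C; 1 = growth at the plate median or of vehicle wells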
Conditions: S. cerevisiae deletion strains, growth OD

Measured: normalized growth

CS(=O)(=O)CCCCN=C=S
0.969 (inactive) and 0.726 (active): locus YHR030C, strain SLT2, stronger effect = lower value
inactive: locus YBR171W, strain sec66, stronger effect = lower value 0.954 | locus YBR229C, strain ROT2, stronger effect = lower value 0.96 | locus YDL005C, strain med2, stronger effect = lower value 1.01 | locus YDL185W, strain tfp1, stronger effect = lower value 0.948 | locus YDR137W, strain rgp1, stronger effect = lower value 0.918 | locus YDR150W, strain NUM1, stronger effect = lower value 0.963 | locus YDR159W, strain sac3, stronger effect = lower value 0.898 | locus YEL061C, strain CIN8, stronger effect = lower value 0.978 | locus YER111C, strain swi4, stronger effect = lower value 0.988 | locus YER155C, strain BEM2, stronger effect = lower value 1.01 | locus YER167W, strain BCK2, stronger effect = lower value 0.973 | locus YGL167C, strain pmr1, stronger effect = lower value 0.964 | locus YIL073C, strain SPO22, stronger effect = lower value 0.772 | locus YJL115W, strain asf1, stronger effect = lower value 0.941 | locus YJL134W, strain LCB3, stronger effect = lower value 0.981 | locus YJL168C, strain set2, stronger effect = lower value 0.954 | locus YKL068W, stronger effect = lower value 1.01 | locus YKL085W, strain MDH1 (second series), stronger effect = lower value 1 | locus YKL085W, strain MDH1, stronger effect = lower value 1 | locus YLR039C, strain RIC1, stronger effect = lower value 0.758 | locus YLR102C, strain apc9, stronger effect = lower value 0.983 | locus YLR262C, strain YPT6, stronger effect = lower value 0.797 | locus YLR342W, strain FKS1 (second series), stronger effect = lower value 0.813 | locus YLR357W, strain rsc2, stronger effect = lower value 0.98 | locus YMR078C, strain ctf18, stronger effect = lower value 0.965 | locus YMR125W, strain sto1, stronger effect = lower value 0.947 | locus YMR307W, strain GAS1, stronger effect = lower value 0.734 | locus YOL012C, strain htz1 0.428 | locus YOR061W, strain CKA2, stronger effect = lower value 0.936 | locus YOR080W, strain dia2, stronger effect = lower value 0.966 | locus YPR119W, strain clb2, stronger effect = lower value 1 | locus YPR141C, strain kar3, stronger effect = lower value 0.981
active: locus YAL021C, strain ccr4, stronger effect = lower value 0.889 | locus YAL030W, strain snc1, stronger effect = lower value 0.734 | locus YBL061C, strain skt5, stronger effect = lower value 0.746 | locus YBR009C, strain hhf1, stronger effect = lower value 0.495 | locus YBR021W, strain FUR4, stronger effect = lower value 0.847 | locus YBR023C, strain chs3, stronger effect = lower value 0.769 | locus YBR231C, strain swc5, stronger effect = lower value 0.504 | locus YBR279W, strain paf1, stronger effect = lower value 0.708 | locus YCL011C, strain gbp2, stronger effect = lower value 0.551 | locus YCL016C, strain dcc1, stronger effect = lower value 0.751 | locus YCL029C, strain bik1, stronger effect = lower value 0.822 | locus YCL061C, strain MRC1, stronger effect = lower value 0.834 | locus YCL069W, strain vba3, stronger effect = lower value 0.663 | locus YCR088W, strain abp1, stronger effect = lower value 0.84 | locus YDL035C, strain GPR1, stronger effect = lower value 0.791 | locus YDL040C, strain nat1, stronger effect = lower value 0.896 | locus YDL074C, strain BRE1, stronger effect = lower value 0.683 | locus YDL101C, strain DUN1, stronger effect = lower value 0.853 | locus YDL134C, strain PPH21, stronger effect = lower value 0.762 | locus YDL192W, strain arf1, stronger effect = lower value 0.688 | locus YDR001C, strain nth1, stronger effect = lower value 0.896 | locus YDR069C, strain doa4, stronger effect = lower value 0.829 | locus YDR101C, strain arx1, stronger effect = lower value 0.742 | locus YDR162C, strain NBP2, stronger effect = lower value 0.69 | locus YDR195W, strain ref2 1.2 [resistant] | locus YDR297W, strain sur2, stronger effect = lower value 0.737 | locus YDR318W, strain mcm21, stronger effect = lower value 0.816 | locus YDR334W, strain swr1, stronger effect = lower value 0.375 | locus YDR335W, strain msn5, stronger effect = lower value 0.802 | locus YDR388W, stronger effect = lower value 0.869 | locus YDR392W, strain spt3, stronger effect = lower value 0.474 | locus YDR502C, strain sam2, stronger effect = lower value 0.696 | locus YEL003W, strain gim4, stronger effect = lower value 0.217 | locus YEL037C, strain rad23, stronger effect = lower value 0.749 | locus YEL061C, strain CIN8 (second series), stronger effect = lower value 0.853 | locus YER015W, strain faa2, stronger effect = lower value 0.478 | locus YER016W, strain bim1, stronger effect = lower value 0.758 | locus YER110C, stronger effect = lower value 0.807 | locus YER155C, strain BEM2 (second series), stronger effect = lower value 0.439 | locus YFR010W, strain ubp6, stronger effect = lower value 0.62 | locus YGL078C, strain dbp3, stronger effect = lower value 0.92 | locus YGL086W, strain mad1, stronger effect = lower value 0.723 | locus YGL173C, strain kem1, stronger effect = lower value 0.692 | locus YGL227W, strain vid30, stronger effect = lower value 0.86 | locus YGL240W, strain doc1, stronger effect = lower value 0.545 | locus YGL248W, strain PDE1, stronger effect = lower value 0.724 | locus YGL253W, strain hxk2, stronger effect = lower value 0.428 | locus YGR078C, strain PAC10, stronger effect = lower value 0.799 | locus YGR135W, strain pre9, stronger effect = lower value 0.815 | locus YGR252W, strain gcn5, stronger effect = lower value 0.634 | locus YHR013C, strain ard1, stronger effect = lower value 0.816 | locus YHR027C, strain rpn1, stronger effect = lower value 0.618 | locus YHR079C, strain IRE1 (second series), stronger effect = lower value 0.885 | locus YHR079C, strain IRE1, stronger effect = lower value 0.67 | locus YHR094C, strain hxt1, stronger effect = lower value 0.913 | locus YHR129C, strain ARP1, stronger effect = lower value 0.865 | locus YHR142W, strain chs7, stronger effect = lower value 0.536 | locus YHR200W, strain rpn10, stronger effect = lower value 0.905 | locus YIL066C, strain RNR3, stronger effect = lower value 0.807 | locus YIL125W, strain kgd1, stronger effect = lower value 0.901 | locus YIR030C, strain dcg1, stronger effect = lower value 0.77 | locus YJL092W, strain hpr5, stronger effect = lower value 0.782 | locus YJL095W, strain BCK1 (second series), stronger effect = lower value 0.791 | locus YJL095W, strain BCK1, stronger effect = lower value 0.606 and 0.709 | locus YJL129C, strain trk1, stronger effect = lower value 0.762 | locus YJL154C, strain vps35, stronger effect = lower value 0.839 | locus YJL164C, strain tpk1, stronger effect = lower value 0.607 | locus YJL166W, strain qcr8, stronger effect = lower value 0.493 | locus YJL187C, strain SWE1 (second series), stronger effect = lower value 0.798 | locus YJR043C, strain POL32, stronger effect = lower value 0.567 | locus YJR066W, strain TOR1, stronger effect = lower value 0.716 | locus YKL009W, strain mrt4, stronger effect = lower value 0.82 | locus YKL160W, strain elf1, stronger effect = lower value 0.7 | locus YKR001C, strain vps1, stronger effect = lower value 0.582 | locus YKR026C, strain gcn3, stronger effect = lower value 0.866 | locus YKR091W, strain srl3, stronger effect = lower value 0.877 | locus YLL001W, strain dnm1, stronger effect = lower value 0.596 | locus YLL026W, stronger effect = lower value 0.65 | locus YLL041C, strain sdh2, stronger effect = lower value 0.801 | locus YLR027C, strain aat2, stronger effect = lower value 0.569 | locus YLR058C, strain SHM2, stronger effect = lower value 0.801 | locus YLR113W, strain HOG1, stronger effect = lower value 0.819 | locus YLR221C, strain rsa3, stronger effect = lower value 0.483 | locus YLR258W, strain gsy2, stronger effect = lower value 0.735 | locus YLR262C, strain YPT6 (second series), stronger effect = lower value 0.826 | locus YLR268W, strain sec22, stronger effect = lower value 0.669 | locus YLR320W, strain mms22, stronger effect = lower value 0.502 | locus YLR330W, strain CHS5, stronger effect = lower value 0.822 | locus YLR342W, strain FKS1, stronger effect = lower value 0.889 | locus YLR370C, strain arc18, stronger effect = lower value 0.766 | locus YLR371W, strain rom2, stronger effect = lower value 0.595 | locus YLR384C, strain iki3, stronger effect = lower value 0.658 | locus YLR418C, strain cdc73, stronger effect = lower value 0.645 | locus YML016C, strain PPZ1, stronger effect = lower value 0.842 | locus YML032C, strain rad52, stronger effect = lower value 0.801 | locus YML120C, strain ndi1, stronger effect = lower value 0.666 | locus YML124C, strain tub3, stronger effect = lower value 0.901 | locus YMR058W, strain fet3, stronger effect = lower value 0.559 | locus YMR129W, stronger effect = lower value 0.798 | locus YMR205C, strain PFK2, stronger effect = lower value 0.732 | locus YMR223W, strain ubp8, stronger effect = lower value 0.735 | locus YMR231W, strain pep5, stronger effect = lower value 0.522 | locus YNL067W, strain RPL9B, stronger effect = lower value 0.779 | locus YNL071W, strain lat1, stronger effect = lower value 0.538 | locus YNL183C, strain NPR1, stronger effect = lower value 0.623 | locus YNL209W, strain ssb2, stronger effect = lower value 0.628 | locus YNL233W, strain BNI4, stronger effect = lower value 0.767 | locus YNL248C, strain rpa49, stronger effect = lower value 0.493 | locus YNL250W, strain rad50, stronger effect = lower value 0.884 | locus YNL271C, strain bni1, stronger effect = lower value 0.887 | locus YNL298W, strain CLA4, stronger effect = lower value 0.906 | locus YNL307C, strain MCK1, stronger effect = lower value 0.575 | locus YNL322C, strain KRE1 (second series), stronger effect = lower value 0.711 | locus YNR049C, strain mso1, stronger effect = lower value 0.908 | locus YNR052C, strain pop2, stronger effect = lower value 0.821 | locus YOL147C, strain pex11, stronger effect = lower value 0.827 | locus YOR001W, strain rrp6, stronger effect = lower value 0.643 | locus YOR069W, strain VPS5, stronger effect = lower value 0.891 | locus YOR070C, strain gyp1, stronger effect = lower value 0.645 | locus YOR083W, strain WHI5, stronger effect = lower value 0.554 | locus YOR106W, strain vam3, stronger effect = lower value 0.359 | locus YOR136W, strain idh2, stronger effect = lower value 0.865 | locus YOR144C, strain elg1, stronger effect = lower value 0.932 | locus YOR184W, strain ser1, stronger effect = lower value 0.679 | locus YOR231W, strain MKK1, stronger effect = lower value 0.684 | locus YOR265W, strain rbl2, stronger effect = lower value 0.756 | locus YOR270C, strain vph1, stronger effect = lower value 0.352 | locus YOR290C, strain snf2, stronger effect = lower value 0.685 | locus YOR316C, strain cot1, stronger effect = lower value 0.921 | locus YPL051W, strain arl3, stronger effect = lower value 0.583 | locus YPL078C, strain atp4, stronger effect = lower value 0.562 | locus YPL106C, strain sse1, stronger effect = lower value 0.808 | locus YPL240C, strain hsp82, stronger effect = lower value 0.752 | locus YPL256C, strain CLN2, stronger effect = lower value 0.822 | locus YPR163C, strain tif3, stronger effect = lower value 0.854 | locus YPR167C, strain met16, stronger effect = lower value 0.904 | strain wtn01, stronger effect = lower value 0.652
